The values that follow come from PubChem BioAssay (EPA / NIEHS).

What all share (conditions): mRNA level, 48 h; actives raise or lower the signal
Read-out in assay [1]: Bcl-2 (BAX) gene, BAX (gene 581)
The assay can be described thus: LTEA_HepaRG_BAX: Life Technologies and Expression Analysis (LTEA) Assay for Bcl-2 (BAX) gene using HepaRG (AID 2283470). The gist of the method:
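Gene expression measured by Fluidigm qRT-PCR with three housekeeping genes for normalisation. HepaRG cells, plated 48 h beforehand, treated 48 h at up to 100 uM (8-point, half-log) in 0.5% DMSO. Bidirectional fitting versus DMSO.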

Read-out in assay [2]: adenosine kinase (ADK) gene, ADK (gene 132)
The assay can be described thus: LTEA_HepaRG_ADK: Life Technologies and Expression Analysis (LTEA) Assay for adenosine kinase (ADK) gene using HepaRG (AID 2283471). Summed up: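 Read-out is ADK transcript level measured by qRT-PCR and normalised to three housekeeping genes. Cells are human HepaRG, dosed for 48 h at up to 100 uM in 0.5% DMSO. Gain or loss of signal is fitted against DMSO controls.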

Read-out in assay [3]: Alpha-fetoprotein (AFP) gene, AFP (gene 174)
The assay can be described thus: LTEA_HepaRG_AFP: Life Technologies and Expression Analysis (LTEA) Assay for Alpha-fetoprotein (AFP) gene using HepaRG (AID 2283472). The gist of the method:
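AFP transcript measured by TaqMan qRT-PCR with three housekeeping genes for normalization, after 48 h chemical treatment of HepaRG cells (top 100 uM, half-log steps, 0.5% DMSO). Gain or loss fitted against vehicle.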

Read-out in another assay: BCL2L11 (gene 10018)
As to the kind of experiment: LTEA_HepaRG_BCL2L11: Life Technologies and Expression Analysis (LTEA) Assay for Bcl-2 (BCL2L11) gene using HepaRG (AID 2283473). Summed up: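 Human hepatic HepaRG cultures are treated 48 h with test chemicals (maximum 100 uM, 0.5% DMSO vehicle). Expression of BCL2L11 is measured by qRT-PCR against ACTB, GAPDH and POLR2A, with activity in either direction scored relative to vehicle.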

Read-out in assay [4]: Apolipoprotein A-V (APOA5) gene, APOA5 (gene 116519)
As to the kind of experiment: LTEA_HepaRG_APOA5: Life Technologies and Expression Analysis (LTEA) Assay for Apolipoprotein A-V (APOA5) gene using HepaRG (AID 2283474). The gist of the method:
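Concentration-response of APOA5 expression in HepaRG: eight half-log doses to 100 uM, 48 h, qRT-PCR normalized to ACTB/GAPDH/POLR2A, bidirectional fitting with 0.5% DMSO as baseline.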

Read-out in assay [5]: Apoptosis regulator Bcl-2 (Homo sapiens) (UniProt P10415)
The assay can be described thus: LTEA_HepaRG_BCL2: Life Technologies and Expression Analysis (LTEA) Assay for Bcl-2 gene using HepaRG (AID 2283475). Summed up: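 qRT-PCR of BCL2 transcript, normalized to three housekeeping genes (ACTB, GAPDH, POLR2A), after 48 h chemical exposure of HepaRG cells; concentrations top 100 uM with half-log dilutions, 0.5% DMSO vehicle, duplicates; changes up or down fitted relative to vehicle.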

Read-out in assay [6]: Bcl-2 (BID) gene, BID (gene 637)
As to the kind of experiment: LTEA_HepaRG_BID: Life Technologies and Expression Analysis (LTEA) Assay for Bcl-2 (BID) gene using HepaRG (AID 2283476). Summed up:
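Duplicate 48 h treatments of HepaRG cells in serum-free induction medium spanned 100 uM downward in half-log steps, 0.5% DMSO. Transcript change quantified by qRT-PCR against three housekeeping genes, fitted up or down versus DMSO.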

Read-out in the next assay: Caspase-3 (Homo sapiens) (UniProt P42574)
The assay can be described thus: LTEA_HepaRG_CASP3: Life Technologies and Expression Analysis (LTEA) Assay for cysteine-aspartic acid protease (CASP3) using HepaRG (AID 2283477). The gist of the method: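 Transcript-level assay: CASP3 mRNA in human HepaRG after 48 h treatment, eight half-log concentrations from 100 uM in 0.5% DMSO, quantified by qRT-PCR.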

Read-out in assay [7]: Cytochrome P450 (CYP24A1), CYP24A1 (gene 1591)
The assay can be described thus: LTEA_HepaRG_CYP24A1: Life Technologies and Expression Analysis (LTEA) Assay for Cytochrome P450 (CYP24A1) using HepaRG (AID 2283478). Summed up: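 Gene expression of CYP24A1 by TaqMan qRT-PCR in HepaRG after 48 h treatment, highest concentration 100 uM; activity fitted in both directions relative to DMSO vehicle.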

Read-out in assay [8]: Cytochrome P450 (CYP1A2), CYP1A2 (gene 1544)
As to the kind of experiment: LTEA_HepaRG_CYP1A2: Life Technologies and Expression Analysis (LTEA) Assay for Cytochrome P450 (CYP1A2) using HepaRG (AID 2283479). Summed up:
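In duplicate wells, HepaRG cultures maintained in 0.5% DMSO were treated 48 h across an 8-point, half-log series topping at 100 uM; phenobarbital (1 mM) served as induction control. Expression was read by qRT-PCR.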

Read-out in assay [9]: cysteine-aspartic acid protease (CASP8), CASP8 (gene 841)
As to the kind of experiment: LTEA_HepaRG_CASP8: Life Technologies and Expression Analysis (LTEA) Assay for cysteine-aspartic acid protease (CASP8) using HepaRG (AID 2283480). The gist of the method: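 Concentration-response in duplicate up to 100 uM (half-log steps, 0.5% DMSO) on differentiated HepaRG cultures for 48 h. Expression change of CASP8 mRNA is determined by TaqMan qRT-PCR with housekeeping-gene normalization.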

Read-out in assay [10]: Cytochrome P450 (CYP2B6), CYP2B6 (gene 1555)
As to the kind of experiment: LTEA_HepaRG_CYP2B6: Life Technologies and Expression Analysis (LTEA) Assay for Cytochrome P450 (CYP2B6) using HepaRG (AID 2283481). Summed up: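 Human HepaRG, 48 h dosing, 0.5% DMSO vehicle, top dose 100 uM. CYP2B6 transcript by qRT-PCR, housekeeping-normalized, bidirectional curve fit.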

Read-out in assay [11]: Cytochrome P450 2C19 (Homo sapiens) (UniProt P33261)
As to the kind of experiment: LTEA_HepaRG_CYP2C19: Life Technologies and Expression Analysis (LTEA) Assay for CYP2C19 using HepaRG (AID 2283482). Summed up: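 Endpoint: CYP2C19 mRNA change, bidirectional fit vs 0.5% DMSO. Cells: HepaRG, 48 h exposure, eight-point series topping at 100 uM. Quantitation: qRT-PCR normalized to ACTB, GAPDH, POLR2A.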

Read-out in the next assay: CYP2C9 (gene 1559)
The assay can be described thus: LTEA_HepaRG_CYP2C9: Life Technologies and Expression Analysis (LTEA) Assay for CYP2C9 using HepaRG (AID 2283484). Summed up: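 Eight-point concentration-response (highest 100 uM, half-log dilutions) in HepaRG cells for 48 h; CYP2C9 expression by qRT-PCR normalized to ACTB, GAPDH, POLR2A. Bidirectional fit, DMSO baseline.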

Read-out in the next assay: CYP2E1 (gene 1571)
As to the kind of experiment: LTEA_HepaRG_CYP2E1: Life Technologies and Expression Analysis (LTEA) Assay for CYP2E1 using HepaRG (AID 2283485). The gist of the method: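 CYP2E1 transcript measured by Fluidigm qRT-PCR against three housekeeping genes in human HepaRG cells treated 48 h (top 100 uM, half-log steps, 0.5% DMSO vehicle). Gain or loss fitted relative to DMSO baseline.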

Read-out in assay [12]: DNA damage-inducible transcript 3 (DDIT3), DDIT3 (gene 1649)
The assay can be described thus: LTEA_HepaRG_DDIT3: Life Technologies and Expression Analysis (LTEA) Assay for DNA damage-inducible transcript 3 (DDIT3) using HepaRG (AID 2283488). Summed up: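 DDIT3 transcript was quantified by qRT-PCR with ACTB/GAPDH/POLR2A normalization after 48 h chemical treatment of differentiated HepaRG cells in 0.5% DMSO. Dosing was eight-point, half-log, top 100 uM, duplicate wells. Curves fitted bidirectionally versus DMSO.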

Read-out in assay [13]: Pro-epidermal growth factor (Homo sapiens) (UniProt P01133)
The assay can be described thus: LTEA_HepaRG_EGF: Life Technologies and Expression Analysis (LTEA) Assay for Epidermal growth factor (EGF) using HepaRG (AID 2283489). The gist of the method: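 Concentration-response mRNA assay: HepaRG cells dosed 48 h (max 100 uM, 0.5% DMSO), EGF measured by qRT-PCR and normalized to ACTB/GAPDH/POLR2A.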

Read-out in assay [14]: Cytochrome P450 3A4 (Homo sapiens) (UniProt P08684)
As to the kind of experiment: LTEA_HepaRG_CYP3A4: Life Technologies and Expression Analysis (LTEA) Assay for CYP3A4 using HepaRG (AID 2283487). The gist of the method:
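HepaRG, 48 h exposure, 8-pt CRC from 100 uM (half-log), 0.5% DMSO, duplicates; serum-free induction medium. Readout: CYP3A4 mRNA, qRT-PCR, ACTB/GAPDH/POLR2A normalization. Bidirectional fit vs DMSO.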

Read-out in the next assay: CYP2C8 (gene 1558)
The assay can be described thus: LTEA_HepaRG_CYP2C8: Life Technologies and Expression Analysis (LTEA) Assay for CYP2C8 using HepaRG (AID 2283483). Summed up: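 This is a transcriptional endpoint in HepaRG cultures: 48 h exposure, highest concentration 100 uM. CYP2C8 mRNA is quantified by TaqMan qRT-PCR.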

Read-out in a further assay: CYP4A11 (gene 1579)
The assay can be described thus: LTEA_HepaRG_CYP4A11: Life Technologies and Expression Analysis (LTEA) Assay for CYP4A11 using HepaRG (AID 2283486). Summed up: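 Human hepatic HepaRG cultures receive duplicate 48 h exposures across a concentration-response series topping at 100 uM. Expression changes in CYP4A11 are measured by qRT-PCR relative to DMSO controls.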

Active and inactive are the calls of the source. The calls were made as follows: active = hit-call score of the fitted dose curve at least 0.9, where 1 is the maximum; inactive = score below 0.9.

Cytochrome P450 2C19 (Homo sapiens), sequence (P33261 whole entry, looked up): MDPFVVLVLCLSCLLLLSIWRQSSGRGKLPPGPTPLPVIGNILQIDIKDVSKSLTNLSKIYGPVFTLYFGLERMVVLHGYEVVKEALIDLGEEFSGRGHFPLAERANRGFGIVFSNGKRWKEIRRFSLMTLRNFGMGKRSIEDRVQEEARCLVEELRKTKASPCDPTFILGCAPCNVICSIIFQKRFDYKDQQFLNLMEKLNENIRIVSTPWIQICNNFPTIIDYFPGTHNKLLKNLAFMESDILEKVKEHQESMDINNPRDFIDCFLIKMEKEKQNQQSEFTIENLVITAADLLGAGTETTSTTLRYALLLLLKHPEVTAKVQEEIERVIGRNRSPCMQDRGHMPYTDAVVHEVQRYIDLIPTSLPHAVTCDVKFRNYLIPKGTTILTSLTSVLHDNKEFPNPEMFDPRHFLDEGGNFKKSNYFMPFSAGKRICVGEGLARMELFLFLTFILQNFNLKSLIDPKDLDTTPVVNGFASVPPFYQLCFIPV
Apoptosis regulator Bcl-2 (Homo sapiens), sequence (P10415 whole entry, looked up): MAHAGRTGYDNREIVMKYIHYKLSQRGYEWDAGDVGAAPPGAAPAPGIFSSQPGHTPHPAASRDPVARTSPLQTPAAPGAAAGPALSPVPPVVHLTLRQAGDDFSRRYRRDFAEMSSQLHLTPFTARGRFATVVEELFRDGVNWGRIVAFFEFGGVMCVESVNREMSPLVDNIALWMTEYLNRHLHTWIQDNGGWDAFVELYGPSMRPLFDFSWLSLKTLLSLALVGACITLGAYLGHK
Caspase-3 (Homo sapiens), sequence (P42574 whole entry, looked up): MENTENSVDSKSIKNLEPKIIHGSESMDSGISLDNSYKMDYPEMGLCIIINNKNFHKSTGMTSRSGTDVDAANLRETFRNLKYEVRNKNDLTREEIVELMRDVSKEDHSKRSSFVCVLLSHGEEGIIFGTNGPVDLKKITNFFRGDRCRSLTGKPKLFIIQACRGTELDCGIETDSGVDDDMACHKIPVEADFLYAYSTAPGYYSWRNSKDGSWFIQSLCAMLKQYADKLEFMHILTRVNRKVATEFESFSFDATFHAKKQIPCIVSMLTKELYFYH
Cytochrome P450 3A4 (Homo sapiens), sequence (P08684 whole entry, looked up): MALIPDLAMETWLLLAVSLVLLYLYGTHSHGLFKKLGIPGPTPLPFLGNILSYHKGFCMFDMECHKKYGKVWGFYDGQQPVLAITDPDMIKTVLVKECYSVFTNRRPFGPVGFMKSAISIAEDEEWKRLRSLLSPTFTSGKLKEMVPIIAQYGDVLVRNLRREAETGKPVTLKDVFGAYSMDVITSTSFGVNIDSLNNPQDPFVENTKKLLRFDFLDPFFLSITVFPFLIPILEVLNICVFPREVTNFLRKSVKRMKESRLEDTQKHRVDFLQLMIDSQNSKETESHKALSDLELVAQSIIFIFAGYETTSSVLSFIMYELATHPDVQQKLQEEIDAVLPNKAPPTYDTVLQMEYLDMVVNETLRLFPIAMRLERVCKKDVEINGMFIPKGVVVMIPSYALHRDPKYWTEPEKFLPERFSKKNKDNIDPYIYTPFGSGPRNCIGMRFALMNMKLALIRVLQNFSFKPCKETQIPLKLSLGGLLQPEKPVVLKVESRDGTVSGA

`CC(C)Oc1cccc(NC(=O)c2ccccc2C(F)(F)F)c1`: the compound was called inactive (in assay [1]; in assay [2]; in assay [3]; with BCL2L11 (gene 10018); in [4]; in assay [5]). The outcome (in [6]; with Caspase-3 (Homo sapiens); in assay [7]; in [9]; with CYP2C9 (gene 1559); in [12]) was inactive. For the same compound, the compound was classed as inactive in assay [13]. For the same compound, the half-maximal activity concentration (AC50) in assay [8] is 80 µM (active); in assay [10], 33 µM (active); in assay [11], 40.2 µM (active); in the assay with CYP2E1 (gene 1571) it was 84.4 µM (active).

Consider `CCOC(=O)C(C)OC(=O)c1cc(Oc2ccc(C(F)(F)F)cc2Cl)ccc1[N+](=O)[O-]` (centres undefined), for which the outcome (in [1]; in assay [2]; with BCL2L11 (gene 10018); in [4]; in [5]; in assay [6]) was inactive. Moreover, the compound was called inactive (with Caspase-3 (Homo sapiens); in assay [7]; in assay [8]; in assay [9]; with CYP2C9 (gene 1559); in [12]). Further, the call in assay [13] was inactive. The AC50 in [3] is 50 µM (active); in assay [10] it was 11.5 µM (active); in [11] it was 12.9 µM (active); with CYP2E1 (gene 1571), 36.6 µM (active); in [14], 4.78 µM (active).

In the case of `O=C1C2CC=CCC2C(=O)N1SC(Cl)(Cl)Cl` (centres undefined), the compound was classed as inactive (in assay [1]; in [2]; in [3]; with BCL2L11 (gene 10018); in assay [4]; in assay [5]). Moreover, the result (in assay [6]; with Caspase-3 (Homo sapiens); in [7]; in assay [9]; in assay [10]; in [11]) was inactive. Further, the outcome (with CYP2C8 (gene 1558); with CYP2C9 (gene 1559); with CYP2E1 (gene 1571); in the assay with CYP4A11 (gene 1579); in assay [14]; in [12]) was inactive. Further, the outcome in assay [13] was inactive.
